From PubChem BioAssay (NCI)
This is part of a sample that, as a whole, favours compounds with a hit. Of some 79,000 tested, about 15% had one in any assay. Calls of active or inactive are those of the source. Rule as the data show it: active = growth inhibition above about 70%; inactive = the rest.

Key:
[1] = NCI Yeast Anticancer Drug Screen. Data for the rad52 strain (AID 147);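 also: 0% = growth of vehicle-treated control cultures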; conditions: S. cerevisiae rad52 mutant growth inhibition, stronger effect = higher value
Outline: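 Inhibition of yeast growth, referenced to vehicle controls, was the measured output for a strain with defective DNA damage repair.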

[2] = NCI Yeast Anticancer Drug Screen. Data for the wt1 strain (AID 149);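 also: 0% = growth of vehicle-treated wt1 cultures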; conditions: S. cerevisiae wt1 strain (SPY 50644) growth inhibition, stronger effect = higher value
Outline: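 Each compound is tested on wt1 yeast and the loss of growth versus vehicle gives the inhibition value.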

[3] = NCI Yeast Anticancer Drug Screen. Data for the mgt1 strain (AID 153); conditions: S. cerevisiae mgt1 mutant growth inhibition, stronger effect = higher value
Outline: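 In the mgt1 strain, test compounds were added and growth inhibition was determined relative to vehicle-treated controls.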

[4] = NCI Yeast Anticancer Drug Screen. Data for the rad50 strain (AID 155);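 also: 0% = growth of vehicle-only cultures of the same strain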; conditions: S. cerevisiae rad50 strain growth inhibition, stronger effect = higher value
Outline: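 Vehicle-treated cultures provide the reference for the growth inhibition reported for compound-exposed, repair-deficient yeast.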

[5] = NCI Yeast Anticancer Drug Screen. Data for the mec2-1 strain (AID 157); conditions: S. cerevisiae mec2-1 strain, stronger effect = higher value
Outline: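 Each compound was tested on mec2-1 yeast, a strain altered in DNA damage repair or cell cycle control. Growth inhibition is reported relative to vehicle.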

[6] = NCI Yeast Anticancer Drug Screen. Data for the rad14 strain (AID 159);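 also: 0% = growth of vehicle-treated control cultures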; conditions: S. cerevisiae rad14 strain growth inhibition, stronger effect = higher value
Outline: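 Inhibition of growth is reported for a repair-deficient yeast mutant following compound treatment, calculated relative to cultures that received vehicle.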

[7] = NCI Yeast Anticancer Drug Screen. Data for the sgs1 mgt1 strain (AID 161);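 also: 0% = growth of cultures given vehicle only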; conditions: S. cerevisiae sgs1 mgt1 strain, stronger effect = higher value
Outline: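 Test agents were incubated with a DNA-repair-mutant yeast strain. Growth was then read and compared against vehicle-treated controls.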

[8] = NCI Yeast Anticancer Drug Screen. Data for the CLN2oe strain (AID 163);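 also: 0% = growth of vehicle-only control cultures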; conditions: S. cerevisiae CLN2oe strain, stronger effect = higher value
Outline: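 First, the altered yeast strain was treated with each compound; second, its growth was measured; finally, inhibition was derived by comparison with vehicle controls.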

[9] = NCI Yeast Anticancer Drug Screen. Data for the cln2 rad14 strain (AID 165);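 also: 0% = growth equal to vehicle treated cultures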; conditions: S. cerevisiae cln2 rad14 strain, stronger effect = higher value
Outline: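 Test compounds were added to cln2 rad14 yeast cultures; inhibition of growth was then determined by comparison with vehicle treatment.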

[10] = NCI Yeast Anticancer Drug Screen. Data for the bub3 strain (AID 167); conditions: S. cerevisiae bub3 mutant strain, stronger effect = higher value
Outline: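 Mutant yeast screening strain plus compound; vehicle-treated cultures serve as the 0% inhibition reference.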

[11] = NCI Yeast Anticancer Drug Screen. Data for the wt2 strain (AID 169); conditions: S. cerevisiae wt2 strain growth inhibition, stronger effect = higher value
Outline: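 The panel's yeast strains carry defined changes in DNA repair or cell cycle genes. Each strain is grown with compound, and growth loss is scored relative to vehicle.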

[12] = NCI Yeast Anticancer Drug Screen. Data for the mlh1 strain (AID 171);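 also: 0% = growth of vehicle-treated control cultures of the same strain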; conditions: S. cerevisiae mlh1 strain growth inhibition, stronger effect = higher value
Outline: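 Inhibition values reflect reduced yeast growth in the presence of compound, referenced to vehicle controls, using a strain chosen for its alteration in DNA repair or cell cycle control.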

[13] = NCI Yeast Anticancer Drug Screen. Data for the sgs1 strain (AID 173);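 also: 0% = growth of vehicle-only control cultures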; conditions: S. cerevisiae sgs1 mutant, stronger effect = higher value
Outline: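 Vehicle-treated cultures served as reference for growth inhibition of a yeast strain altered in DNA damage repair or cell cycle control after compound exposure.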

[14] = NCI Yeast Anticancer Drug Screen. Data for the mlh1 rad18 strain (AID 175); conditions: S. cerevisiae mlh1 rad18 strain growth inhibition, stronger effect = higher value
Outline: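 Inhibition values reflect reduced growth of mutant yeast versus vehicle-treated controls following compound exposure; the mutations affect DNA damage repair.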

[15] = NCI Yeast Anticancer Drug Screen. Data for the rad18 strain (AID 177); conditions: S. cerevisiae rad18 mutant growth inhibition, stronger effect = higher value
Outline: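 Steps: expose repair-mutant yeast to compound; measure growth; express as inhibition relative to vehicle control.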

[16] = NCI Yeast Anticancer Drug Screen. Data for the rad50EPP+ strain (AID 151);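 also: 0% = growth of vehicle-treated control cultures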; conditions: S. cerevisiae rad50 mutant strain, stronger effect = higher value
Outline: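 Genetically defined yeast (rad50EPP+, DNA damage repair alteration) is grown with compound, and inhibition of growth is expressed relative to vehicle-treated controls.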

[17] = at 5.0 µM (retest, dose inferred, filed as 0.5)
[18] = at 50.0 µM (retest, dose inferred, filed as 5.0)

Measured: growth inhibition

c1ccc2cc3n[se]nc3cc2c1
active: [1]; at 100.0 µM 96% | [2]; at 100.0 µM 72% | [3]; at 100.0 µM 94% | [4]; at 33.0 µM 79% | [4]; at 50.0 µM 97.5% | [4]; at 100.0 µM 96% | [5]; at 100.0 µM 93% | [6]; at 100.0 µM 98% | [8]; at 100.0 µM 78% | [10]; at 100.0 µM 96% | [11]; at 100.0 µM 95% | [12]; at 100.0 µM 97% | [13]; at 100.0 µM 91% | [14]; at 50.0 µM 76.2% | [15]; at 100.0 µM 96%
inactive: [1]; at 1.2 µM 2% | [1]; at 3.7 µM 5% | [1]; at 11.0 µM 17% | [1]; at 33.0 µM 47% | [2]; at 1.2 µM 5% | [2]; at 3.7 µM 2% | [2]; at 11.0 µM 6% | [2]; at 33.0 µM 13% | [3]; at 1.2 µM 6% | [3]; at 3.7 µM 7% | [3]; at 11.0 µM 5% | [3]; at 33.0 µM 27% | [4]; at 1.2 µM 3% | [4]; at 3.7 µM 5% | [4]; [17] -14% | [4]; at 11.0 µM 19% | [4]; [18] 55% | [5]; at 1.2 µM 1% | [5]; at 3.7 µM 2% | [5]; [17] -14% | [5]; at 11.0 µM 8% | [5]; at 33.0 µM 16% | [5]; [18] 3% | [5]; at 50.0 µM 39.4% | [6]; at 1.2 µM 3% | [6]; at 3.7 µM 4% | [6]; at 11.0 µM 5% | [6]; at 33.0 µM 18% | [7]; [17] -15% | [7]; [18] 44% | [7]; at 50.0 µM 45.2% | [8]; at 1.2 µM -5% | [8]; at 3.7 µM 0% | [8]; at 11.0 µM 15% | [8]; at 33.0 µM 14% | [9]; [17] -21% | [9]; [18] 2% | [9]; at 50.0 µM -2.35% | [10]; at 1.2 µM -1% | [10]; at 3.7 µM 1% | [10]; [17] 13% | [10]; at 11.0 µM 4% | [10]; at 33.0 µM 28% | [10]; [18] 25% | [10]; at 50.0 µM 56.8% | [11]; at 1.2 µM 0% | [11]; at 3.7 µM 1% | [11]; at 11.0 µM 8% | [11]; at 33.0 µM 26% | [12]; at 1.2 µM 2% | [12]; at 3.7 µM 4% | [12]; at 11.0 µM 11% | [12]; at 33.0 µM 34% | [13]; at 1.2 µM 2% | [13]; at 3.7 µM 4% | [13]; at 11.0 µM 12% | [13]; at 33.0 µM 33% | [14]; [17] -11% | [14]; [18] 24% | [15]; at 1.2 µM 4% | [15]; at 3.7 µM 13% | [15]; at 11.0 µM 4% | [15]; at 33.0 µM 68%

C[CH2][Sn]1([CH2]C)[O]C2C(O)OC(CO)C(O)C2[O]1 (stereo not drawn)
inactive: [1]; at 1.2 µM 0% | [1]; at 3.7 µM 10% | [1]; at 11.0 µM 19% | [1]; at 33.0 µM 29% | [2]; at 1.2 µM -8% | [2]; at 3.7 µM -15% | [2]; at 11.0 µM -9% | [2]; at 33.0 µM -2% | [2]; at 100.0 µM 61% | [16]; at 1.2 µM -8% | [16]; at 3.7 µM -21% | [16]; at 11.0 µM -34% | [16]; at 33.0 µM -23% | [16]; at 100.0 µM -17% | [4]; at 1.2 µM 12% | [4]; at 3.7 µM 12% | [4]; [17] 17% | [4]; at 11.0 µM -7% | [4]; at 33.0 µM 4% | [4]; [18] 67% | [4]; at 50.0 µM 33.5% | [4]; at 100.0 µM 66% | [5]; at 1.2 µM 10% | [5]; at 3.7 µM 4% | [5]; [17] 8% | [5]; at 11.0 µM 4% | [5]; at 33.0 µM 24% | [5]; at 100.0 µM 67% | [6]; at 1.2 µM 1% | [6]; at 3.7 µM -4% | [6]; at 11.0 µM 2% | [6]; at 33.0 µM -5% | [6]; at 100.0 µM 15% | [7]; [17] 22% | [7]; at 50.0 µM 53.5% | [8]; at 1.2 µM -53% | [8]; at 3.7 µM -73% | [8]; at 11.0 µM -69% | [8]; at 33.0 µM -100% | [8]; at 100.0 µM 45% | [9]; [17] -1% | [9]; [18] 37% | [9]; at 50.0 µM 63.6% | [10]; at 1.2 µM 3% | [10]; at 3.7 µM 4% | [10]; [17] 6% | [10]; at 11.0 µM 10% | [10]; at 33.0 µM 8% | [10]; [18] 69% | [10]; at 50.0 µM 55.6% | [10]; at 100.0 µM 63% | [12]; at 1.2 µM -2% | [12]; at 3.7 µM -2% | [12]; at 11.0 µM -4% | [12]; at 33.0 µM -12% | [12]; at 100.0 µM 39%
active: [1]; at 100.0 µM 76% | [5]; [18] 75% | [5]; at 50.0 µM 80.5% | [7]; [18] 71%
